# Where “and” joins values, the source holds several entries; their conditions need not be identical. Equal entries are not always repeated. About 79,000 compounds went through this panel and 15% of them were active in at least one assay; those are over-represented in the sample as a whole. A structure can be active in one record and inactive in another. Calls of active or inactive are those of the source. Rule as the data show it: active = growth inhibition above about 70%; inactive = the rest.
# How the values were obtained:
# [1] = NCI Yeast Anticancer Drug Screen. Data for the rad52 strain (AID 147);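 also: 0% = growth of vehicle-treated control cultures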; conditions: S. cerevisiae rad52 mutant growth inhibition, stronger effect = higher value
# Method in brief: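 Measured: yeast growth inhibition. System: strain with a defined DNA damage repair alteration. Reference: vehicle-treated control cultures.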
# [2] = NCI Yeast Anticancer Drug Screen. Data for the wt1 strain (AID 149);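 also: 0% = growth of vehicle-treated wt1 cultures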; conditions: S. cerevisiae wt1 strain (SPY 50644) growth inhibition, stronger effect = higher value
# Method in brief: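 The wt1 strain was treated with compounds, and growth was compared with vehicle-treated cultures to give inhibition.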
# [3] = NCI Yeast Anticancer Drug Screen. Data for the rad50EPP+ strain (AID 151);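 also: 0% = growth of vehicle-treated control cultures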; conditions: S. cerevisiae rad50 mutant strain, stronger effect = higher value
# Method in brief: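 One strain with a rad50 alteration (rad50EPP+) was compound-treated, its growth then compared to that of vehicle controls.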
# [4] = NCI Yeast Anticancer Drug Screen. Data for the mgt1 strain (AID 153); conditions: S. cerevisiae mgt1 mutant growth inhibition, stronger effect = higher value
# Method in brief: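 After exposure of the mgt1 yeast mutant to compound, growth was measured and reported as inhibition compared with vehicle controls.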
# [5] = NCI Yeast Anticancer Drug Screen. Data for the rad50 strain (AID 155);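 also: 0% = growth of vehicle-only cultures of the same strain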; conditions: S. cerevisiae rad50 strain growth inhibition, stronger effect = higher value
# Method in brief: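 Cells are treated with compound, grown, and their growth is then scored against vehicle-only cultures of the same repair-deficient yeast strain.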
# [6] = NCI Yeast Anticancer Drug Screen. Data for the mec2-1 strain (AID 157); conditions: S. cerevisiae mec2-1 strain, stronger effect = higher value
# Method in brief: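 Test agents were screened against the mec2-1 yeast strain, with defined DNA repair or cell cycle alteration. Growth was scored as inhibition against vehicle-only controls.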
# [7] = NCI Yeast Anticancer Drug Screen. Data for the rad14 strain (AID 159);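 also: 0% = growth of vehicle-treated control cultures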; conditions: S. cerevisiae rad14 strain growth inhibition, stronger effect = higher value
# Method in brief: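 Readout: yeast growth inhibition, referenced to vehicle-only cultures. Strain bears a defined alteration in DNA damage repair.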
# [8] = NCI Yeast Anticancer Drug Screen. Data for the sgs1 mgt1 strain (AID 161);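 also: 0% = growth of cultures given vehicle only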; conditions: S. cerevisiae sgs1 mgt1 strain, stronger effect = higher value
# Method in brief: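 Test agents were incubated with a DNA-repair-mutant yeast strain. Growth was then read and compared against vehicle-treated controls.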
# [9] = NCI Yeast Anticancer Drug Screen. Data for the CLN2oe strain (AID 163);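 also: 0% = growth of vehicle-only control cultures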; conditions: S. cerevisiae CLN2oe strain, stronger effect = higher value
# Method in brief: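 Here, growth inhibition in a cell-cycle-altered yeast strain after compound exposure was quantified against vehicle control growth.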
# [10] = NCI Yeast Anticancer Drug Screen. Data for the cln2 rad14 strain (AID 165);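 also: 0% = growth equal to vehicle treated cultures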; conditions: S. cerevisiae cln2 rad14 strain, stronger effect = higher value
# Method in brief: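 Growth of compound-exposed yeast (cln2 rad14 genotype) measured and expressed as inhibition relative to vehicle.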
# [11] = NCI Yeast Anticancer Drug Screen. Data for the bub3 strain (AID 167); conditions: S. cerevisiae bub3 mutant strain, stronger effect = higher value
# Method in brief: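 Part of a panel of yeast mutants defective in DNA damage repair or cell cycle regulation. Each strain is grown with compound, and inhibition is calculated relative to solvent-treated cultures.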
# [12] = NCI Yeast Anticancer Drug Screen. Data for the wt2 strain (AID 169);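 also: 0% = growth of vehicle-treated yeast cultures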; conditions: S. cerevisiae wt2 strain growth inhibition, stronger effect = higher value
# Method in brief: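 Genetically defined yeast strains from a DNA-repair/cell-cycle panel were used. Compound-exposed yeast growth was measured, and the inhibition was calculated relative to vehicle treatment.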
# [13] = NCI Yeast Anticancer Drug Screen. Data for the sgs1 strain (AID 173);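 also: 0% = growth of vehicle-only control cultures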; conditions: S. cerevisiae sgs1 mutant, stronger effect = higher value
# Method in brief: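 Relative growth inhibition, referenced to vehicle, was determined in a yeast strain with a defined alteration affecting DNA damage repair or cell cycle control after compound exposure.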
# [14] = NCI Yeast Anticancer Drug Screen. Data for the mlh1 rad18 strain (AID 175); conditions: S. cerevisiae mlh1 rad18 strain growth inhibition, stronger effect = higher value
# Method in brief: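 In this whole-cell yeast screen, a strain with altered DNA damage repair is challenged with compound, and its growth is measured against matched vehicle-treated controls.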
# [15] = NCI Yeast Anticancer Drug Screen. Data for the rad18 strain (AID 177); conditions: S. cerevisiae rad18 mutant growth inhibition, stronger effect = higher value
# Method in brief: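 Screen uses a yeast strain with a defined lesion in DNA damage repair; compound effect is read as loss of growth compared to untreated vehicle cultures.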
# [16] = at 5.0 µM (retest, dose inferred, filed as 0.5)
# [17] = at 50.0 µM (retest, dose inferred, filed as 5.0)
structure (smiles),measurement,setting,value
O=C(NNc1ccccc1)C(O)C(O)C(O)C(O)C(O)CO (stereo not drawn),growth inhibition,[1]; at 1.2 µM,3% (inactive)
same,growth inhibition,[1]; at 3.7 µM,11% (inactive)
same,growth inhibition,[1]; at 11.0 µM,29% (inactive)
same,growth inhibition,[1]; at 33.0 µM,53% (inactive)
same,growth inhibition,[1]; at 100.0 µM,93% (active)
same,growth inhibition,[2]; at 1.2 µM,4% (inactive)
same,growth inhibition,[2]; at 3.7 µM,12% (inactive)
same,growth inhibition,[2]; at 11.0 µM,31% (inactive)
same,growth inhibition,[2]; at 33.0 µM,52% (inactive)
same,growth inhibition,[2]; at 100.0 µM,70% (active)
same,growth inhibition,[3]; at 1.2 µM,9% (inactive)
same,growth inhibition,[3]; at 3.7 µM,29% (inactive)
same,growth inhibition,[3]; at 11.0 µM,43% (inactive)
same,growth inhibition,[3]; at 33.0 µM,64% (inactive)
same,growth inhibition,[3]; at 100.0 µM,86% (active)
same,growth inhibition,[4]; at 1.2 µM,6% (inactive)
same,growth inhibition,[4]; at 3.7 µM,12% (inactive)
same,growth inhibition,[4]; at 11.0 µM,23% (inactive)
same,growth inhibition,[4]; at 33.0 µM,50% (inactive)
same,growth inhibition,[4]; at 100.0 µM,88% (active)
same,growth inhibition,[5]; at 1.2 µM,5% (inactive)
same,growth inhibition,[5]; at 3.7 µM,7% (inactive)
same,growth inhibition,[5]; [16],24% (inactive) and 10% (inactive)
same,growth inhibition,[5]; at 11.0 µM,21% (inactive)
same,growth inhibition,[5]; at 33.0 µM,40% (inactive)
same,growth inhibition,[5]; [17],48% (inactive) and 56% (inactive) and 87% (active)
same,growth inhibition,[5]; at 50.0 µM,91.7% (active) and 24.9% (inactive) and 57.1% (inactive)
same,growth inhibition,[5]; at 100.0 µM,84% (active)
same,growth inhibition,[6]; at 1.2 µM,-2% (inactive)
same,growth inhibition,[6]; at 3.7 µM,2% (inactive)
same,growth inhibition,[6]; [16],-5% (inactive) and 6% (inactive) and 1% (inactive)
same,growth inhibition,[6]; at 11.0 µM,31% (inactive)
same,growth inhibition,[6]; at 33.0 µM,52% (inactive)
same,growth inhibition,[6]; [17],39% (inactive) and 48% (inactive) and 87% (active)
same,growth inhibition,[6]; at 50.0 µM,51.7% (inactive) and 26.8% (inactive) and 80.2% (active)
same,growth inhibition,[6]; at 100.0 µM,82% (active)
same,growth inhibition,[7]; at 1.2 µM,0% (inactive)
same,growth inhibition,[7]; at 3.7 µM,-1% (inactive)
same,growth inhibition,[7]; at 11.0 µM,8% (inactive)
same,growth inhibition,[7]; at 33.0 µM,20% (inactive)
same,growth inhibition,[7]; at 100.0 µM,59% (inactive)
same,growth inhibition,[8]; [16],-10% (inactive) and 9% (inactive) and 13% (inactive)
same,growth inhibition,[8]; [17],35% (inactive) and 52% (inactive) and 71% (active)
same,growth inhibition,[8]; at 50.0 µM,78.5% (active) and 54.9% (inactive) and 60.7% (inactive)
same,growth inhibition,[9]; at 1.2 µM,-2% (inactive)
same,growth inhibition,[9]; at 3.7 µM,3% (inactive)
same,growth inhibition,[9]; at 11.0 µM,22% (inactive)
same,growth inhibition,[9]; at 33.0 µM,52% (inactive)
same,growth inhibition,[9]; at 100.0 µM,76% (active)
same,growth inhibition,[10]; [16],4% (inactive) and 3% (inactive)
same,growth inhibition,[10]; [17],54% (inactive) and 48% (inactive) and 81% (active)
same,growth inhibition,[10]; at 50.0 µM,54.4% (inactive) and 55.3% (inactive) and 78.8% (active)
same,growth inhibition,[11]; at 1.2 µM,-3% (inactive)
same,growth inhibition,[11]; at 3.7 µM,0% (inactive)
same,growth inhibition,[11]; [16],-1% (inactive) and 10% (inactive) and 14% (inactive)
same,growth inhibition,[11]; at 11.0 µM,33% (inactive)
same,growth inhibition,[11]; at 33.0 µM,75% (active)
same,growth inhibition,[11]; [17],38% (inactive) and 79% (active) and 90% (active)
same,growth inhibition,[11]; at 50.0 µM,96.8% (active) and 45.6% (inactive) and 87.4% (active)
same,growth inhibition,[11]; at 100.0 µM,92% (active)
same,growth inhibition,[12]; at 1.2 µM,2% (inactive)
same,growth inhibition,[12]; at 3.7 µM,12% (inactive)
same,growth inhibition,[12]; at 11.0 µM,28% (inactive)
same,growth inhibition,[12]; at 33.0 µM,39% (inactive)
same,growth inhibition,[12]; at 100.0 µM,80% (active)
same,growth inhibition,[13]; at 1.2 µM,2% (inactive)
same,growth inhibition,[13]; at 3.7 µM,10% (inactive)
same,growth inhibition,[13]; at 11.0 µM,37% (inactive)
same,growth inhibition,[13]; at 33.0 µM,67% (inactive)
same,growth inhibition,[13]; at 100.0 µM,94% (active)
same,growth inhibition,[14]; [16],23% (inactive) and 28% (inactive) and 26% (inactive)
same,growth inhibition,[14]; [17],85% (active) and 87% (active) and 93% (active)
same,growth inhibition,[14]; at 50.0 µM,86.9% (active) and 85.9% (active) and 95.2% (active)
same,growth inhibition,[15]; at 1.2 µM,5% (inactive)
same,growth inhibition,[15]; at 3.7 µM,13% (inactive)
same,growth inhibition,[15]; at 11.0 µM,39% (inactive)
same,growth inhibition,[15]; at 33.0 µM,67% (inactive)
same,growth inhibition,[15]; at 100.0 µM,92% (active)
